Assay results taken from the supplement of paper PMC10849652.
Targets with a hit are over-represented here; the source holds about 7,900 in all. About 0.6% of all pairs of compound and target were hits. A number with no mark means an inactive call.

The targets below were run with C1=CC=C(C=C1)[C@H](COC2=CC3=C(C=C2)NC(=O)N3)NC(=O)C4=CC=CN(C4=O)CC5=CC(=C(C=C5)F)F (assay: log2 fold change, soluble protein after heating vs DMSO (PISA); higher = thermal stabilisation; K562 cells, 10 uM, 30 min; active = over 0.2 and 3.5 SD of the protein, either way, in both replicates (recomputed)).
How it was run: (§1)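 K562 cells (2×10^6 cells/mL) were treated with 10 μM compound for 30 min, and aliquots were heated for 3 min over 48°C-58°C. Pooled aliquots were extracted in PBS with 0.5% NP-40 at 4°C, and the supernatant after 21,000xg for 90 min was measured by TMTpro 16plex LC-MS/MS with channel sums equalised. Reported thermal stability, relative to control samples and from duplicates, is a log2 fold change.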

Sequence of UniProt O75607 (O75607 whole entry, looked up): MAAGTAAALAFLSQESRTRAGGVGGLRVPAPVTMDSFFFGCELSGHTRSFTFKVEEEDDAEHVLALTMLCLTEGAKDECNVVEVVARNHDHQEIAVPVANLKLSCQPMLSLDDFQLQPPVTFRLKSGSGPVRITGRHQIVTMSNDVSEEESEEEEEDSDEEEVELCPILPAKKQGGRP
Sequence of UniProt Q8N6M0 (Q8N6M0 whole entry, looked up): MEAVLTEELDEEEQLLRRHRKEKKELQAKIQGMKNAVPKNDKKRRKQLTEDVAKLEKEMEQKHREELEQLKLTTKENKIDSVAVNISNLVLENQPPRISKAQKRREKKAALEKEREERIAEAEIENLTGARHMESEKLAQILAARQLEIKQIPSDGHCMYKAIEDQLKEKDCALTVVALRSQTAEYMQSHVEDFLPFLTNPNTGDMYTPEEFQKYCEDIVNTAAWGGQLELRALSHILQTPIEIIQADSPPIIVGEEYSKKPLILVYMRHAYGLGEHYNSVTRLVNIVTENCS
Sequence of UniProt P55786 (P55786 whole entry, looked up): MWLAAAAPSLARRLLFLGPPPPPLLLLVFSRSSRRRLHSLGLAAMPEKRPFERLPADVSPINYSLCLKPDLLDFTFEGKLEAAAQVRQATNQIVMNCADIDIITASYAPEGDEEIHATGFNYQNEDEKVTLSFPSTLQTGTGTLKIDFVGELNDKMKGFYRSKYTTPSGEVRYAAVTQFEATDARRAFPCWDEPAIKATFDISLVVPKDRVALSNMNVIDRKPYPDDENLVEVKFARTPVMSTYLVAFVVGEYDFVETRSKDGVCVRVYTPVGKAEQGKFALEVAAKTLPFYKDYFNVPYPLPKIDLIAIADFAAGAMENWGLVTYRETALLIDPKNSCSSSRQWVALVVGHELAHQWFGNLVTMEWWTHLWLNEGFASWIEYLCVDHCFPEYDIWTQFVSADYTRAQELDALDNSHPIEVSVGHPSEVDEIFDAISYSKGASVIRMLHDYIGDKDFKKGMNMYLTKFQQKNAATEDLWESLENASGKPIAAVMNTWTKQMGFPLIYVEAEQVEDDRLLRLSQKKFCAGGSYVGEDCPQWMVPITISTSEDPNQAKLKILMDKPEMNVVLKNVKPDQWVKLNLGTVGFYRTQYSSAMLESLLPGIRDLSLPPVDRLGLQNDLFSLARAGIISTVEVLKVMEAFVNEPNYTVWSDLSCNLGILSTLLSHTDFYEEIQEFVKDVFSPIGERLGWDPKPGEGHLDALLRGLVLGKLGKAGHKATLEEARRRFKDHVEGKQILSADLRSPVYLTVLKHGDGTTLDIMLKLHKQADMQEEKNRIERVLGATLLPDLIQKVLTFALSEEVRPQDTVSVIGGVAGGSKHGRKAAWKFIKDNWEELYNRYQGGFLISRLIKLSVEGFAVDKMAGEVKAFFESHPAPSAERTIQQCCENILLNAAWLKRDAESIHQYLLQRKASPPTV
Sequence of UniProt Q9H000 (Q9H000 whole entry, looked up): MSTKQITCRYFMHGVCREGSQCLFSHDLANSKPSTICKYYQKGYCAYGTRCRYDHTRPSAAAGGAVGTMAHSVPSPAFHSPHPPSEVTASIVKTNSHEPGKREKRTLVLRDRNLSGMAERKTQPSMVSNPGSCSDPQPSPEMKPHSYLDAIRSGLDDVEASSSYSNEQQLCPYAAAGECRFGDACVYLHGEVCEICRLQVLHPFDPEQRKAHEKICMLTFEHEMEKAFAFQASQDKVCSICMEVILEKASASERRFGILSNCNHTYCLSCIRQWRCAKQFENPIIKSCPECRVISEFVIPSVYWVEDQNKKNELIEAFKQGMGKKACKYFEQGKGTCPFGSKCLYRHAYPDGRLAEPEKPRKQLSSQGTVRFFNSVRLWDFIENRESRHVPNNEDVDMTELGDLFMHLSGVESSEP
Sequence of UniProt Q9H019 (Q9H019 whole entry, looked up): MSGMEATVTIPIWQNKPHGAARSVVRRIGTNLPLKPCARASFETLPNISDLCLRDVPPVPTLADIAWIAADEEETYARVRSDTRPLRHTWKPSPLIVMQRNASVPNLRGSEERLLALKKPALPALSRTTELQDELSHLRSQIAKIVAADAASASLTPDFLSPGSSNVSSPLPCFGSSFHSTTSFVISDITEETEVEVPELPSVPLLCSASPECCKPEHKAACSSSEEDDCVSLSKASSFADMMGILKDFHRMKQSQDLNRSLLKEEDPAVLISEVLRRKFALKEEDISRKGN
Sequence of UniProt Q9UHC9 (Q9UHC9 whole entry, looked up): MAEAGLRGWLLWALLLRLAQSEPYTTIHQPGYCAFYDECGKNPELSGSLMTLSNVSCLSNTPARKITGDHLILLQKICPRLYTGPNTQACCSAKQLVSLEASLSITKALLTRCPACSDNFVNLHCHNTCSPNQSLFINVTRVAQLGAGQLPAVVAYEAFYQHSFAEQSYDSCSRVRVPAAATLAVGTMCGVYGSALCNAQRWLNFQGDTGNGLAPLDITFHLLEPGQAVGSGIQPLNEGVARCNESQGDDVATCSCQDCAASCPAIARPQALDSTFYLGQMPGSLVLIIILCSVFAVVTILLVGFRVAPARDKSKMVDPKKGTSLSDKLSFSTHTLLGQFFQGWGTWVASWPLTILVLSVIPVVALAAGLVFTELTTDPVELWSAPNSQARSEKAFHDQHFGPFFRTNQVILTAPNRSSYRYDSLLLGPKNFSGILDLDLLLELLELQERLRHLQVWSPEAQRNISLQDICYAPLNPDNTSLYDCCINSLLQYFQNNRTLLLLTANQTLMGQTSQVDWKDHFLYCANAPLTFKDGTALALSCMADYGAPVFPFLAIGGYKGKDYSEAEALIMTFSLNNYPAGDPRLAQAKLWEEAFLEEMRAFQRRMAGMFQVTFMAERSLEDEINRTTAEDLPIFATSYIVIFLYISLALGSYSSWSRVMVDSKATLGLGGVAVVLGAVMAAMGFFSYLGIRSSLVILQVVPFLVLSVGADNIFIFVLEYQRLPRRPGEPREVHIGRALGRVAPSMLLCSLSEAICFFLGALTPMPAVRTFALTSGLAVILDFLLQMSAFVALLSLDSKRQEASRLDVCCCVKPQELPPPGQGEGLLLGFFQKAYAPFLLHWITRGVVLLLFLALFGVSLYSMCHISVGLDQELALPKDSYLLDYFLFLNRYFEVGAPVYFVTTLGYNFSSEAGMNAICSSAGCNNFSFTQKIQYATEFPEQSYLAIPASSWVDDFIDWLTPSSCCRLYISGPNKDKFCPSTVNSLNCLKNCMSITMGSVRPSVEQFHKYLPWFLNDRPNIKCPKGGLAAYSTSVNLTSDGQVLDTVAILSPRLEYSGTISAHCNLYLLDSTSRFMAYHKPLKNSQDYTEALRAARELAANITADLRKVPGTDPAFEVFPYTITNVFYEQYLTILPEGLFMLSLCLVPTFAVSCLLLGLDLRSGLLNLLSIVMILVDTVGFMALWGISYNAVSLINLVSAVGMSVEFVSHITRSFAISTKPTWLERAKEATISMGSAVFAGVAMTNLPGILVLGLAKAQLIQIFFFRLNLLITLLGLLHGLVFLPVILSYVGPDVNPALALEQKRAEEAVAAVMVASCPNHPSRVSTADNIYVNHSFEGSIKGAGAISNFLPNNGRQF
Sequence of UniProt Q96IV0 (Q96IV0 whole entry, looked up): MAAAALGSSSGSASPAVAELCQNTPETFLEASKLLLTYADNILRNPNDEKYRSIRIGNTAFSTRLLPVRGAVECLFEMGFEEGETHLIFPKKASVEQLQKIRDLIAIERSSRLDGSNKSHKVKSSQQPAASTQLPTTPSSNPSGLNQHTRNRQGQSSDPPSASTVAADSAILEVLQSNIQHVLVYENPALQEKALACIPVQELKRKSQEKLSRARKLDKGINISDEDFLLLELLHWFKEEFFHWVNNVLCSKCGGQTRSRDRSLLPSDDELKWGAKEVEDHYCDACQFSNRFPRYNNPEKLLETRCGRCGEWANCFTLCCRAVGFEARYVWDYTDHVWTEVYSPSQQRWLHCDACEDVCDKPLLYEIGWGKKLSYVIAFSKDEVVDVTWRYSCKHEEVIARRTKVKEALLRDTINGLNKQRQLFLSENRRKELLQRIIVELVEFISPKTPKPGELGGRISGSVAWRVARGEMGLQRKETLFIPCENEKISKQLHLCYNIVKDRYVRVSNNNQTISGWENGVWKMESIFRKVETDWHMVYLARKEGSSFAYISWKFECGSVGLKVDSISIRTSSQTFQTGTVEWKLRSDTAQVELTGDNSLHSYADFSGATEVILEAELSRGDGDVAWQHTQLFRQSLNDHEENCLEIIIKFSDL
Sequence of UniProt O95747 (O95747 whole entry, looked up): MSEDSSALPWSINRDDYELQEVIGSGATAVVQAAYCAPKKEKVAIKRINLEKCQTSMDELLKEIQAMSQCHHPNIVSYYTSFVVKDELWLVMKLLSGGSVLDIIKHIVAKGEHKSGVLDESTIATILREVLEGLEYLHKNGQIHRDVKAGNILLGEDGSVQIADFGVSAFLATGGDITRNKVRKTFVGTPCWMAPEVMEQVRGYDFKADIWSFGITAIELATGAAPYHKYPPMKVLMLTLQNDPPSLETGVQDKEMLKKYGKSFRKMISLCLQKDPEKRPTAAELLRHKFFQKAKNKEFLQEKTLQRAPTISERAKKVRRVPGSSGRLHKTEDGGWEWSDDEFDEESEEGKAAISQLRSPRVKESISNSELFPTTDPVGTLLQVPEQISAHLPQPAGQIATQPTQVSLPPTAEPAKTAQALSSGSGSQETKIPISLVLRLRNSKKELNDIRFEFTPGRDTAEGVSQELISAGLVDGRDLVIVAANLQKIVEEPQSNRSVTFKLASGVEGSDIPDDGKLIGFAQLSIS
Sequence of UniProt Q8WUY8 (Q8WUY8 whole entry, looked up): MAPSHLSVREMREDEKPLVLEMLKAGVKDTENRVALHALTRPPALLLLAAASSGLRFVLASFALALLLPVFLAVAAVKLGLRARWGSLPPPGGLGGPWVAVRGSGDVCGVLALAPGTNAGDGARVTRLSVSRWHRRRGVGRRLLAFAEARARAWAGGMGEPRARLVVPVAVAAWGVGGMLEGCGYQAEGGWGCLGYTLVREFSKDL
Sequence of UniProt Q9BRA0 (Q9BRA0 whole entry, looked up): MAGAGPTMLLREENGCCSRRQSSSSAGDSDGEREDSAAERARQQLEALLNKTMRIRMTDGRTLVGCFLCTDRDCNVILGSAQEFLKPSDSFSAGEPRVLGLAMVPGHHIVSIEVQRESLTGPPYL

Target | log2 fold change
NDUFS4 (UniProt O43181) | 0.078
NGLY1 (UniProt Q96IV0) | -0.084
MORC2 (UniProt Q9Y6X9) | -0.293
NPM3 (UniProt O75607) | 0.066
MRPS2 (UniProt Q9Y399) | -0.084
NEDD4 isoform 4 (UniProt P46934) | -0.006
MTFR1L (UniProt Q9H019) | -0.036
MRPS27 isoform 2 (UniProt Q92552) | -0.063
NAA11 (UniProt Q9BSU3) | 0.009
OSBPL8 (UniProt Q9BZF1) | -0.051
PAAF1 (UniProt Q9BRP4) | -0.012
MRPS31 (UniProt Q92665) | -0.042
NQO1 (UniProt P15559) | 0.07
MXRA7 (UniProt P84157) | 0.008
MYSM1 (UniProt Q5VVJ2) | 0.07
NA (UniProt J3KR12) | -0.042
NIPSNAP2 (UniProt C9J7B1) | -0.069
NAT14 (UniProt Q8WUY8) | -0.059
OTUD6B (UniProt Q8N6M0) | -0.051

Target | log2 fold change
NMT1 (UniProt P30419) | 0
NOP53 (UniProt Q9NZM5) | 0.103
NRGN (UniProt Q92686) | 0.048
OXSR1 (UniProt O95747) | -0.039
NKTR (UniProt P30414) | 0.014
MKRN2 (UniProt Q9H000) | 0.029
MRPL46 (UniProt Q9H2W6) | 0
NAA38 isoform 2 (UniProt Q9BRA0) | 0.038
MRPS5 (UniProt P82675) | -0.017
NPC1L1 (UniProt Q9UHC9) | 0.183
PACS1 (UniProt Q6VY07) | -0.02
NA isoform 3 (UniProt Q4G0T1) | 0.161
MRPS33 (UniProt Q9Y291) | 0.005
NOL7 (UniProt Q9UMY1) | 0.168
OVCA2 (UniProt Q8WZ82) | -0.152
NMRAL1 (UniProt Q9HBL8) | -0.12
NA (UniProt B2RBV5) | 0.002
NPEPPS (UniProt P55786) | -0.044
PAFAH2 (UniProt Q99487) | -0.191

Each target was assayed with CC1=C(SC2=C1C(=N[C@H](C3=NN=C(N32)C)CC(=O)N)C4=CC=C(C=C4)Cl)C in the same assay as above.
How it was run: as §1

Target | log2 fold change
NDUFS4 (UniProt O43181) | -0.04
NGLY1 (UniProt Q96IV0) | 0.01
NPM3 (UniProt O75607) | -0.08
MRPS2 (UniProt Q9Y399) | 0.147
NEDD4 isoform 4 (UniProt P46934) | 0.103
MTFR1L (UniProt Q9H019) | -0.009
MRPS27 isoform 2 (UniProt Q92552) | 0.04
NAA11 (UniProt Q9BSU3) | 0.042
OSBPL8 (UniProt Q9BZF1) | -0.071
PAAF1 (UniProt Q9BRP4) | 0.043
MRPS31 (UniProt Q92665) | 0.028
NQO1 (UniProt P15559) | 0.122
MXRA7 (UniProt P84157) | 0.167
NAT14 (UniProt Q8WUY8) | 0.055
OTUD6B (UniProt Q8N6M0) | 0.022
NMT1 (UniProt P30419) | 0.032
NOP53 (UniProt Q9NZM5) | -0.332
OXSR1 (UniProt O95747) | 0.048
MKRN2 (UniProt Q9H000) | 0.046
MRPL46 (UniProt Q9H2W6) | -0.1
NAA38 isoform 2 (UniProt Q9BRA0) | 0.057
MRPS5 (UniProt P82675) | 0.009
NPC1L1 (UniProt Q9UHC9) | 0.063
PACS1 (UniProt Q6VY07) | 0.042
NA isoform 3 (UniProt Q4G0T1) | -0.017
MRPS33 (UniProt Q9Y291) | -0.057
NOL7 (UniProt Q9UMY1) | -0.221
NMRAL1 (UniProt Q9HBL8) | -0.017
NPEPPS (UniProt P55786) | 0.064
PAFAH2 (UniProt Q99487) | 0.016

Each target was assayed with CC1=C2C(=CC=C1)N=C(N(C2=O)C3=CC=CC=C3C)CN4C=NC5=C(N=CN=C54)N in the same assay as above.
How it was run: as §1

Target | log2 fold change
NDUFS4 (UniProt O43181) | -0.096
NGLY1 (UniProt Q96IV0) | 0.114
NPM3 (UniProt O75607) | -0.087
MRPS2 (UniProt Q9Y399) | -0.042
NEDD4 isoform 4 (UniProt P46934) | 0.081
MTFR1L (UniProt Q9H019) | 0.066
MRPS27 isoform 2 (UniProt Q92552) | 0.01
NAA11 (UniProt Q9BSU3) | 0.049
OSBPL8 (UniProt Q9BZF1) | 0.007
PAAF1 (UniProt Q9BRP4) | 0.076
MRPS31 (UniProt Q92665) | 0.021
NQO1 (UniProt P15559) | 0.083
MXRA7 (UniProt P84157) | 0.293
NAT14 (UniProt Q8WUY8) | -0.087
OTUD6B (UniProt Q8N6M0) | 0.11
NMT1 (UniProt P30419) | -0.001
NOP53 (UniProt Q9NZM5) | -0.415
OXSR1 (UniProt O95747) | 0.096
MKRN2 (UniProt Q9H000) | 0.143
MRPL46 (UniProt Q9H2W6) | -0.037
NAA38 isoform 2 (UniProt Q9BRA0) | -0.013
MRPS5 (UniProt P82675) | -0.03
NPC1L1 (UniProt Q9UHC9) | 0.024
PACS1 (UniProt Q6VY07) | 0.033
NA isoform 3 (UniProt Q4G0T1) | 0.026
MRPS33 (UniProt Q9Y291) | -0.114
NOL7 (UniProt Q9UMY1) | -0.265
NMRAL1 (UniProt Q9HBL8) | 0.025
NPEPPS (UniProt P55786) | 0.159
PAFAH2 (UniProt Q99487) | 0.066
